Data on 32 sequences can be found in article PMC12820563, “FoxP3 forms a head-to-head dimer in vivo and stabilizes its multimerization on adjacent microsatellites”.

Over roughly 16,000 sequences, “rpm ratio (pull-down/input)” has its median near 0.94; the highest 2% begin near 1.7. Shown is part of a subset that was picked to be rich in the highest values.

The assay concerns the target T1, MBP-FoxP1dN (Mus musculus, UniProt P58462 326-579).
T1 sequence: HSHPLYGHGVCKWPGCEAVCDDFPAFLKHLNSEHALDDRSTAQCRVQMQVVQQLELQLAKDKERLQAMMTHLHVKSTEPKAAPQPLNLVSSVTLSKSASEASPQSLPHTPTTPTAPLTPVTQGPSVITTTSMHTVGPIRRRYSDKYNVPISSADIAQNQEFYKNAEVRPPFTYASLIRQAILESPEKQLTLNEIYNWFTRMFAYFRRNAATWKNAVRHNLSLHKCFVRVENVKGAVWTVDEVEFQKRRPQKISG
Briefly: PD-seq (MBP pull-down with sequencing); 20 mM Tris-HCl pH 7.5, 100 mM NaCl, 1.5 mM MgCl2, 0.4 uM protein, 0.1 uM dsDNA library, 30 min, room temperature, amylose pull-down; high values mean tight binding. The settings on record: protein: recombinant; tags: His6-MBP; chain copies: 2; dsDNA, one strand shown. The procedure, abridged:
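Binding is given as reads-per-million enrichment, pull-down over input, with replicates pooled. The bait was an N-terminus-lacking mouse FoxP3 or FoxP1 fragment with a His6-MBP tag, expressed in E. coli and used at 0.4 µM with 0.1 µM Klenow-filled degenerate double-stranded DNA library for 30 min at room temperature in Tris pH 7.5 buffer with NaCl and MgCl2. Amylose resin pull-down with three washes was followed by proteinase K release, PCR barcoding and Illumina sequencing.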
Take “GATGATTGTTCTCCCAGCTGATGAATTATTTCAATCGAGTAAACAAATTTTCCTAATCTTTCTGTTCAAGCGCCATCTAC”: the binding signal is 1.11 RPM ratio (pull-down/input).
The value for “GATGATTGTTCTCCCAGCTGATGAATTAGAAAGGTCGAGTAAACAAATTTTCCTAATCTTTCTGTTCAAGCGCCATCTAC” was 0.826 RPM ratio (pull-down/input).
The value for “GATGATTGTTCTCCCAGCTGATGAATTATGATTGTCGAGTAAACAAATTTTCCTAATCTTTCTGTTCAAGCGCCATCTAC” was 1.45 RPM ratio (pull-down/input); that for “GATGATTGTTCTCCCAGCTGATGAATTTTTGACGTCGAGTAAACAAATTTTCCTAATCTTTCTGTTCAAGCGCCATCTAC” was 0.91 RPM ratio (pull-down/input); that for “GATGATTGTTCTCCCAGCTGATGAATTGTTATCCTCGAGTAAACAAATTTTCCTAATCTTTCTGTTCAAGCGCCATCTAC” was 1.55 RPM ratio (pull-down/input).
The value for “GATGATTGTTCTCCCAGCTGATGAATTCTATTACTCGAGTAAACAAATTTTCCTAATCTTTCTGTTCAAGCGCCATCTAC” was 0.895 RPM ratio (pull-down/input); that for “GATGATTGTTCTCCCAGCTGATGAATTTACTTCTTCGAGTAAACAAATTTTCCTAATCTTTCTGTTCAAGCGCCATCTAC” was 1.33 RPM ratio (pull-down/input).
On to “GATGATTGTTCTCCCAGCTGATGAATTTCTGTGTTCGAGTAAACAAATTTTCCTAATCTTTCTGTTCAAGCGCCATCTAC”, for which the binding signal was 1.23 RPM ratio (pull-down/input).
Turning to “GATGATTGTTCTCCCAGCTGATGAATTAGGAACGTCGAGTAAACAAATTTTCCTAATCTTTCTGTTCAAGCGCCATCTAC”, the binding signal was 0.882 RPM ratio (pull-down/input).
The value for “GATGATTGTTCTCCCAGCTGATGAATTAGCGACCTCGAGTAAACAAATTTTCCTAATCTTTCTGTTCAAGCGCCATCTAC” was 0.762 RPM ratio (pull-down/input).
Consider “GATGATTGTTCTCCCAGCTGATGAATTTTGTTTCTCGAGTAAACAAATTTTCCTAATCTTTCTGTTCAAGCGCCATCTAC”, for which the binding signal is 1.71 RPM ratio (pull-down/input).
The value for “GATGATTGTTCTCCCAGCTGATGAATTTTTATATTCGAGTAAACAAATTTTCCTAATCTTTCTGTTCAAGCGCCATCTAC” was 1.1 RPM ratio (pull-down/input); that for “GATGATTGTTCTCCCAGCTGATGAATTGTCATATTCGAGTAAACAAATTTTCCTAATCTTTCTGTTCAAGCGCCATCTAC” was 1.17 RPM ratio (pull-down/input).
As to “GATGATTGTTCTCCCAGCTGATGAATTGTTTCTGTCGAGTAAACAAATTTTCCTAATCTTTCTGTTCAAGCGCCATCTAC”, the binding signal is 1.25 RPM ratio (pull-down/input).
Take “GATGATTGTTCTCCCAGCTGATGAATTTGCCGGATCGAGTAAACAAATTTTCCTAATCTTTCTGTTCAAGCGCCATCTAC”: the binding signal was 0.839 RPM ratio (pull-down/input).
In the case of “GATGATTGTTCTCCCAGCTGATGAATTCCCCGGATCGAGTAAACAAATTTTCCTAATCTTTCTGTTCAAGCGCCATCTAC”, the binding signal was 0.788 RPM ratio (pull-down/input).
The same measure for “GATGATTGTTCTCCCAGCTGATGAATTAGTTCTGTCGAGTAAACAAATTTTCCTAATCTTTCTGTTCAAGCGCCATCTAC”: 0.873 RPM ratio (pull-down/input); for “GATGATTGTTCTCCCAGCTGATGAATTATGTATATCGAGTAAACAAATTTTCCTAATCTTTCTGTTCAAGCGCCATCTAC”: 1.79 RPM ratio (pull-down/input); for “GATGATTGTTCTCCCAGCTGATGAATTTAGATGATCGAGTAAACAAATTTTCCTAATCTTTCTGTTCAAGCGCCATCTAC”: 1.11 RPM ratio (pull-down/input).
Regarding “GATGATTGTTCTCCCAGCTGATGAATTCGGGTAGTCGAGTAAACAAATTTTCCTAATCTTTCTGTTCAAGCGCCATCTAC”, the binding signal is 0.855 RPM ratio (pull-down/input).
The same measure for “GATGATTGTTCTCCCAGCTGATGAATTTACACAATCGAGTAAACAAATTTTCCTAATCTTTCTGTTCAAGCGCCATCTAC”: 1.87 RPM ratio (pull-down/input); for “GATGATTGTTCTCCCAGCTGATGAATTTTTGTATTCGAGTAAACAAATTTTCCTAATCTTTCTGTTCAAGCGCCATCTAC”: 1.8 RPM ratio (pull-down/input).
In the case of “GATGATTGTTCTCCCAGCTGATGAATTCTTTATATCGAGTAAACAAATTTTCCTAATCTTTCTGTTCAAGCGCCATCTAC”, the binding signal is 1.02 RPM ratio (pull-down/input).
“GATGATTGTTCTCCCAGCTGATGAATTCTTATTTTCGAGTAAACAAATTTTCCTAATCTTTCTGTTCAAGCGCCATCTAC”: the binding signal is 2.25 RPM ratio (pull-down/input).
Regarding “GATGATTGTTCTCCCAGCTGATGAATTGTCGTCGTCGAGTAAACAAATTTTCCTAATCTTTCTGTTCAAGCGCCATCTAC”, the binding signal is 1.05 RPM ratio (pull-down/input).
The value for “GATGATTGTTCTCCCAGCTGATGAATTATCGATATCGAGTAAACAAATTTTCCTAATCTTTCTGTTCAAGCGCCATCTAC” was 1.08 RPM ratio (pull-down/input); that for “GATGATTGTTCTCCCAGCTGATGAATTGTTTATGTCGAGTAAACAAATTTTCCTAATCTTTCTGTTCAAGCGCCATCTAC” was 2.77 RPM ratio (pull-down/input).
“GATGATTGTTCTCCCAGCTGATGAATTAATTATGTCGAGTAAACAAATTTTCCTAATCTTTCTGTTCAAGCGCCATCTAC”: the binding signal is 1.07 RPM ratio (pull-down/input).
The value for “GATGATTGTTCTCCCAGCTGATGAATTATTTGCGTCGAGTAAACAAATTTTCCTAATCTTTCTGTTCAAGCGCCATCTAC” was 1.66 RPM ratio (pull-down/input); that for “GATGATTGTTCTCCCAGCTGATGAATTATCTAAATCGAGTAAACAAATTTTCCTAATCTTTCTGTTCAAGCGCCATCTAC” was 1.18 RPM ratio (pull-down/input).
The same measure for “GATGATTGTTCTCCCAGCTGATGAATTTTTGGTTTCGAGTAAACAAATTTTCCTAATCTTTCTGTTCAAGCGCCATCTAC”: 0.984 RPM ratio (pull-down/input); for “GATGATTGTTCTCCCAGCTGATGAATTTGTAATTTCGAGTAAACAAATTTTCCTAATCTTTCTGTTCAAGCGCCATCTAC”: 1.31 RPM ratio (pull-down/input).
